Records with an inconclusive call do not appear. Activity calls are given as the source filed them. Calls come from the whole dose curve; as a rule, active = well fitted inhibition curve with a large enough effect; inconclusive = small, poorly fitted or top-dose-only effect; inactive = flat fitted curve, though single readings scatter.
What was measured:
Assay in all cases: qHTS profiling for inhibitors of Plasmodium falciparum proliferation (AID 504749); note: nearly all actives have a fitted effect of over 60% in size
Conditions in all cases: P. falciparum in erythrocytes, SYBR Green DNA, 72 h; series mostly up to 28.7 µM
N140 = tested on: N140
Outline: (§1)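 Each compound contacts P. falciparum-infected red blood cells for 72 h at 37 C; lysis buffer (Tris, EDTA, saponin, Triton X, SYBR Green I) is added and fluorescence measured next morning; values normalized to controls.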

P93_24 = tested on: P93_24
Outline: as §1

P94_40 = tested on: P94_40
Outline: as §1

PAD = tested on: PAD
Outline: as §1

PC15 = tested on: PC15
Outline: as §1

PC26 = tested on: PC26
Outline: as §1

PC49 = tested on: PC49
Outline: as §1

SC27B = tested on: SC27B
Outline: as §1

TAB109 = tested on: TAB109
Outline: as §1

TAB113 = tested on: TAB113
Outline: as §1

Measured: Potency
Potency is the fitted concentration of half-maximal effect.

Nc1nc2c(c(=O)[nH]1)N(C=O)[C@H](CNc1ccc(C(=O)N[C@@H](CCC(=O)O)C(=O)O)cc1)CN2
inactive: all assays above

COc1cccc2c1C(=O)c1c(O)c3c(c(O)c1C2=O)C[C@@](O)(C(=O)CO)C[C@@H]3O[C@H]1C[C@H](N)[C@H](OC2CCCCO2)[C@H](C)O1 (stereo partly drawn)
active: N140 1580 nM | P93_24 2240 nM | P94_40 2510 nM | PAD 2.24 µM | PC15 10 µM | PC26 7.57 µM | PC49 4.47 µM | SC27B 2820 nM | TAB109 2.51 µM | TAB113 3550 nM

CCC(C(=O)O)C1CCC(C)C(C(C)C(O)C(C)C(=O)C(CC)C2OC3(C=CC(O)[C@@]4(CC[C@](C)(C5CC[C@@](O)(CC)C(C)O5)O4)O3)C(C)CC2C)O1 (stereo partly drawn)
active: N140 891 nM | P93_24 891 nM | P94_40 501 nM | PAD 1.41 µM | PC15 2 µM | PC26 0.478 µM | PC49 2.51 µM | SC27B 794 nM | TAB109 1 µM | TAB113 891 nM

COc1ccc2c(c1OC)C(=O)OC2[C@H]1c2c(cc3c(c2OC)OCO3)CCN1C (stereo partly drawn)
inactive: all assays above

OCC(O)C(O)C(O)CO (stereo not drawn)
inactive: all assays above

CCCCCCCCCCCC(CC1OC(=O)C1CCCCCC)OC(=O)C(CC(C)C)NC=O (stereo not drawn)
active: N140 631 nM | P93_24 891 nM | P94_40 355 nM | PC15 1.12 µM | PC49 0.891 µM | SC27B 447 nM | TAB109 0.794 µM | TAB113 282 nM

COc1ccc([C@@H]2CNC(=O)C2)cc1OC1CCCC1
inactive: all assays above
